Screening results deposited in PubChem by several laboratories.
Rtt109 Vps75: inhibitors of Candida albicans Rtt109/Vps75 histone acetyltransferase. inhibition, % at 34.9 µM. Q5AAJ8. 330,000 tested, 0.16% active. purified Rtt109/Vps75, ThioGlo CoA-SH fluorescence, 4 h;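 active = inhibition of at least 50% in every replicate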
ABHD5 PLIN5 PPI: blocks binding of human ABHD5 to perilipin-5; Split G. princeps luciferase complementation, luminescence, 4 h; inhibition, % at 4 µM; Q00G26+Q8WTS1; 360,000 tested, 0.78% active;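 active = inhibition above the mean inhibition across every tested compound plus 3 SD, cut at about 22% in these data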;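 note: 0% = DMSO only wells and the 100% control is not disclosed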
Target sequence (Q00G26 whole entry, looked up): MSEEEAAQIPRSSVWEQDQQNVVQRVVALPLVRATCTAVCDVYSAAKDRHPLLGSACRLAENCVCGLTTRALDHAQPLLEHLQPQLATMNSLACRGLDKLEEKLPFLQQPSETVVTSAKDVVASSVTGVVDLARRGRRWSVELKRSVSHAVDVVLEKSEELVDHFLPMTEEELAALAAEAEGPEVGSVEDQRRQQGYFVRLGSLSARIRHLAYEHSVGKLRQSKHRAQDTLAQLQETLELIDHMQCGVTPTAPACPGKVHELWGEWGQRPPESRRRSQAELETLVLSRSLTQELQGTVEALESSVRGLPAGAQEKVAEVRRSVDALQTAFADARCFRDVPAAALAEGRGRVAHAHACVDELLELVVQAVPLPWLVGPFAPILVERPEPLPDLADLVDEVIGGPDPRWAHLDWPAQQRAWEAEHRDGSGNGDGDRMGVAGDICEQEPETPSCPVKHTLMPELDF
Target sequence (Q8WTS1 whole entry, looked up): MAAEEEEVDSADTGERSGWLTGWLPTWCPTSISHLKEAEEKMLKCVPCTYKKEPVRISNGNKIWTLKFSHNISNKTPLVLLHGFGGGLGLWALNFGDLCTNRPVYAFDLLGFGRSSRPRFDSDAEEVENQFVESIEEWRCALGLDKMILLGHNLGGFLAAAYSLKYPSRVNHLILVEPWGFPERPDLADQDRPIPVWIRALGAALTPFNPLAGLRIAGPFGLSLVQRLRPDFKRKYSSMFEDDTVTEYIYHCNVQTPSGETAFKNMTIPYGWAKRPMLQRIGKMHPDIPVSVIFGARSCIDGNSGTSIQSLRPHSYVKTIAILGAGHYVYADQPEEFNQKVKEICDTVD
ALR H2O2 inh: inhibitors of human sulfhydryl oxidase ALR. P55789. 290,000 tested, 3.8% active. AID 485317. inhibition, % (no concentration beside the values). purified ALR, DTT oxidation, H2O2 HRP-luminol luminescence;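 active = mean replicate inhibition above about 79%, with every replicate also reaching it, limit read from the data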
LANA-H2A inh: blocks KSHV LANA binding to histone H2A/H2B; Q9QR71; cell-free LANA-H2A/H2B peptide, fluorescence polarization; inhibition, % (no concentration beside the values); 320,000 tested, 0.6% active; in the data active = inhibition mostly above about 10%, no sharp cut-off; inactive = mostly below about 6.7%
PRMT1 FP inh: blocks human protein arginine methyltransferase 1. 370,000 tested, 1.3% active. Q99873. recombinant PRMT1, activity-based probe fluorescence polarization. inhibition, % at 2.79 µM. AID 652257;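 active = inhibition above about 21% made by adding two undisclosed values, limit read from the data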
rCAG RNA binder: molecules binding r(CAG) RNA repeats. r(CAG) RNA repeat, TO-PRO-1 dye displacement fluorescence. AID 651821. 370,000 tested, 1.3% active. inhibition, % at 3 µM;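 active = inhibition above the plate cutoff, the mean of all test compounds on that plate plus 3 SD, cut at about 35% in these data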;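 note: 0% = DMSO alone and 100% = 100 µM mitoxantrone as full dye displacement; higher means more dye released from RNA so lower well fluorescence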
* marks the source's active call; other numbers are inactive results; ? = inconclusive; / = no result shown; + = active, no number. Hits are enriched below; roughly 5.9% of the tested compounds scored in any of these assays.

SMILES	Rtt109 Vps75	ABHD5 PLIN5 PPI	ALR H2O2 inh	LANA-H2A inh	PRMT1 FP inh	rCAG RNA binder
COC[C@@H]1CCCN1c1cccc2c1S(=O)(=O)N1CC[C@@H](C1)O2	/	/	/	/	-1	6
CCCn1c(=N)c(C#N)cc2c(=O)n3ccccc3nc21	-45	0	-1	13*	1	5
CCCOP(=O)(OCCC)C1(Nc2ccc(C)cc2)CCCCC1	9	4	93*	-8	-1	-10
CC(=O)Nc1ccc(/C=C/C(=O)c2ccc3c(c2)OCCO3)cc1	5	19	7	0	-1	10
CCOC(=O)c1c(CSc2ccccc2)n(C)c2cc(Br)c(O)c(CN(C)C)c12	21	7	84*	-4	1	0
COc1ccccc1NC(NC(=O)c1cccnc1)C(Cl)(Cl)Cl (stereo not given)	6	-1	88*	2	-1	-2
O=C(CNc1ccc(F)cc1)c1ccccc1	5	-4	7	1	0	-1
CCN(C(=O)CN1C(=O)S/C(=C\c2ccc(F)cc2)C1=O)C1CCS(=O)(=O)C1 (stereo not given)	2	23*	60	4	7	-1
CCOc1ccccc1N1CCN(C/C=C/c2ccc(N(C)C)cc2)CC1	5	3	99*	-1	5	3
CC(=O)Nc1ccccc1-c1nnc(SCc2ccccc2Cl)[nH]c1=O	/	-3	99*	0	-1	12
Cc1ccc(-n2c(SCC(=O)Nc3ccc(S(=O)(=O)Nc4cc(C)nc(C)n4)cc3)nnc2-c2ccncc2)cc1	/	/	/	/	3	30
O=S(=O)(Nc1cccnc1Cl)c1ccc(F)cc1	-19	0	/	-2	-9	1
CCn1ncc(NC(=S)Nc2ccc(OC)c(OC)c2)c1C(N)=O	7	-22	27	-3	22*	2
CCN(Cc1cn(CC2CCCCC2)nn1)S(=O)(=O)c1ccccc1Br	/	/	/	/	2	-2
O=C(COC(=O)c1cc(=O)c2ccccc2o1)NCc1ccccc1	-9	-6	/	/	-1	-1
COc1cccc(C(=O)N/N=C/c2ccc(OC3CSC3)cc2)c1	16	0	-8	46*	-1	6
CCC(=O)N1CCc2cc(S(=O)(=O)CCC(=O)Nc3ccc(C)cn3)ccc21	-5	-5	99*	-1	-1	1
CN(C)CCCN(C(=O)COc1ccccc1)c1nc2c(F)cccc2s1	7	7	-6	-2	10	3
CCOc1ccc(S(=O)(=O)NCCC(=O)N2CCN(c3ccc(OC)cc3)CC2)cc1	-2	2	77*	1	-1	-3
CCOC(=O)c1ccc(NC(=O)CN2C(=O)NC3(CCCCCC3)C2=O)cc1	-4	-5	-7	6	-3	-3
Cc1ccc(N2CCN(S(=O)(=O)c3cccs3)CC2C)cc1 (stereo not given)	7	2	99*	0	-2	-2
CC(=O)Nc1cccc(NC(=O)Cc2ccc3ccccc3c2)c1	-1	-5	-43	-3	-4	5
CC1(C)OC(=O)C2(Cc3ccccc3N3CCCCC32)C(=O)O1 (stereo not given)	23	8	99*	1	-1	-2
Cc1cnc(NC(=O)C2CC(=O)N(c3ccc4c(c3)OCCO4)C2)s1 (stereo not given)	2	-4	-3	4	-1	2
COc1ccccc1NC(C)C(=O)Nc1ccc(C(C)=O)cc1 (stereo not given)	-5	1	99*	-3	2	0
SMILES	Rtt109 Vps75	ABHD5 PLIN5 PPI	ALR H2O2 inh	LANA-H2A inh	PRMT1 FP inh	rCAG RNA binder
O=C(NNC(=O)c1cc(S(=O)(=O)N2CCOCC2)ccc1Cl)c1ccc(F)cc1	/	8	/	/	2	2
CC(C)(C)C(=O)NC1=NCCS1	-6	-7	100*	-4	0	-2
CCN(C[C@H]1N[C@@](Cc2ccccc2)(C(=O)OC)[C@H]2C(=O)N(Cc3ccccc3)C(=O)[C@@H]12)C(=O)COc1ccccc1	0	-11	0	+	3	-1
O=C(O)c1ccc(-c2ccc(/C=C3\NC(=O)N(Cc4ccc(Cl)cc4)C3=O)o2)cc1Cl	19	28*	/	/	43*	53*
CCC[C@@H](CN1CCC[C@H]1CN1C(N)=NC[C@@H]1Cc1ccccc1)N1C[C@@H]([C@H](C)CC)N(CCCC2CCCC2)C1=N	?	32*	73	3	/	/
O=C(CNC(=O)c1ccc(Br)o1)NC12CC3CC(CC(C3)C1)C2	58*	8	-3	-2	-2	-2
CC(C)(C)c1ccc(C#C[C@@H]2C=C[C@H]3OC(=O)CC/C=C/CCC(=O)OC[C@H]3O2)cc1	/	/	/	/	5	7
CCN(CC)C(=O)C1=C(C)N(Cc2ccc(C(C)(C)C)cc2)C(=O)C(CC(=O)NCCN2CCOCC2)C1 (stereo not given)	/	-6	/	/	-2	-3
COc1ccc(O)c(CNc2ccccc2F)c1	-5	-3	99*	7	2	-1
O=C(NCC(c1ccccc1)c1ccccc1)[C@H](Cc1c[nH]c2ccccc12)NC1(C(=O)NC2CCCCC2)CCCCCC1	/	/	/	/	5	/
CC(=O)c1ccc(NC(=O)/C(C#N)=C/c2ccncc2)cc1	3	2	98*	7	0	11
CCOC(=O)c1c(C)[nH]c(N=Nc2ccccc2)c1C	-3	-13	87*	0	1	3
CC1(C)CC(=O)C2=C(C1)Nc1ccccc1NC2c1cccc(F)c1 (stereo not given)	6	0	99*	1	3	1
Cc1oc(C)c2c(=O)ccc3c(c12)OC(N)=C(C#N)C3c1ccccc1 (stereo not given)	10	5	-1	3	22*	19
O=C1CN(C(=O)/C=C/c2cccc(Cl)c2)c2ccccc2N1	-6	8	-5	-5	0	0
COc1ccc(/C=N/Nc2ccccn2)cc1OC	6	-3	99*	1	1	-4
CC1(C(=O)NCc2ccco2)CCN1C(=O)C1(c2ccccc2)CC1 (stereo not given)	/	10	/	/	-1	3
Cc1ccccc1CN1CCCCC(NC(=O)c2ccc3ccccc3c2)C1=O (stereo not given)	/	/	/	/	1	2
O=C(/C=C/c1ccc2c(c1)OCO2)Nc1cccnc1	-4	3	-17	-2	0	0
O=C(NCCCO)Nc1ccc2nc(-c3ccco3)c(-c3ccco3)nc2c1	/	/	-21	-4	/	/
CCN(CC)c1ccc(CNc2nc3ccccc3n2CC)cc1	9	-2	99*	-2	-1	-7
CCOC(=O)c1c(NC(=O)CCc2ccc(CC)o2)sc(C)c1C	-1	0	97*	0	2	4
COc1ccc(-c2cc(C(=O)N3CC4(C)CC3CC(C)(C)C4)no2)cc1OC (stereo not given)	-3	-2	-8	55*	4	-1
Cc1cc(Nc2ccccc2)n(CCOC(=O)COc2ccccc2)n1	-6	-2	98*	-3	-5	-3
Clc1ccc(C2Nc3cccc4cccc(c34)N2)cc1Cl	-3	-1	-28	-4	9	9
C[C@@H]1O[C@@H](OC[C@H]2O[C@@H](Oc3cc(O)c4c(=O)cc(-c5ccc(O)c(O)c5)oc4c3)[C@H](O)[C@@H](O)[C@@H]2O)[C@H](O)[C@H](O)[C@H]1O	7	3	99*	7	/	/
CCOc1ccc(CNC(=S)N/N=C\c2ccc([N+](=O)[O-])cc2)cc1	-4	-9	99*	0	1	2
